Source: PubChem BioAssay AID1159580 (chemical genetic matrix, 2015)
Several values for one entry are separate records, joined by “and”; a condition that tells them apart may be missing. Identical values can stand only once. Screen size: about 5,500 compounds; about 2,000 (36%) were called active. Roughly 18% stayed inconclusive and do not appear here. Cut-off read from the data, not from the text of the source: active = normalized growth mostly below about 0.91 (no sharp cut-off); inconclusive = no clear call, values can overlap the other calls; inactive = mostly above about 0.92. The list shows a part of the results.

Experiment: chemical genetic growth profiling, strain panel (AID 1159580);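 note: tested at 20 µM; growth read once vehicle control cultures reached saturation at 30 °C; 1 = growth at the plate median or of vehicle wells; lower values mean less growth of the strain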
Details: S. cerevisiae deletion strains, growth OD

Measured: normalized growth

COc1cc2c(cc1OC)C1Cc3ccc(OC)c(OC)c3CN1CC2 (stereo unspecified)
inactive: locus YAL021C, strain ccr4, active compounds read low 0.983 | locus YAL026C, strain drs2, active compounds read low 0.972 | locus YAL030W, strain snc1, active compounds read low 0.983 | locus YBL061C, strain skt5, active compounds read low 0.976 | locus YBR009C, strain hhf1, active compounds read low 0.972 | locus YBR021W, strain FUR4, active compounds read low 0.981 | locus YBR023C, strain chs3, active compounds read low 0.968 | locus YBR171W, strain sec66, active compounds read low 0.965 | locus YBR229C, strain ROT2, active compounds read low 0.985 | locus YBR231C, strain swc5, active compounds read low 0.983 | locus YBR279W, strain paf1, active compounds read low 0.983 | locus YCL011C, strain gbp2, active compounds read low 0.985 | locus YCL016C, strain dcc1, active compounds read low 0.999 | locus YCL029C, strain bik1, active compounds read low 0.998 | locus YCL061C, strain MRC1, active compounds read low 0.983 | locus YCL069W, strain vba3, active compounds read low 0.955 | locus YCR088W, strain abp1, active compounds read low 0.979 | locus YDL005C, strain med2, active compounds read low 0.974 | locus YDL035C, strain GPR1, active compounds read low 1 | locus YDL040C, strain nat1, active compounds read low 0.987 | locus YDL074C, strain BRE1, active compounds read low 0.989 | locus YDL101C, strain DUN1, active compounds read low 1 | locus YDL134C, strain PPH21, active compounds read low 1.03 | locus YDL185W, strain tfp1, active compounds read low 0.984 | locus YDL192W, strain arf1, active compounds read low 0.991 | locus YDR001C, strain nth1, active compounds read low 0.984 | locus YDR069C, strain doa4, active compounds read low 0.972 | locus YDR101C, strain arx1, active compounds read low 0.988 | locus YDR137W, strain rgp1, active compounds read low 0.967 | locus YDR159W, strain sac3, active compounds read low 0.972 | locus YDR162C, strain NBP2, active compounds read low 1.06 | locus YDR195W, strain ref2 0.955 | locus YDR297W, strain sur2, active compounds read low 0.975 | locus YDR318W, strain mcm21, active compounds read low 1 | locus YDR334W, strain swr1, active compounds read low 0.965 | locus YDR335W, strain msn5, active compounds read low 0.97 | locus YDR388W, active compounds read low 0.985 | locus YDR392W, strain spt3, active compounds read low 0.982 | locus YDR502C, strain sam2, active compounds read low 1 | locus YEL003W, strain gim4, active compounds read low 0.978 | locus YEL037C, strain rad23, active compounds read low 0.982 | locus YEL061C, strain CIN8 (second series), active compounds read low 0.95 | locus YEL061C, strain CIN8, active compounds read low 1.02 | locus YER015W, strain faa2, active compounds read low 0.984 | locus YER016W, strain bim1, active compounds read low 0.97 | locus YER110C, active compounds read low 0.982 | locus YER111C, strain swi4, active compounds read low 0.973 | locus YER155C, strain BEM2 (second series), active compounds read low 0.972 | locus YER155C, strain BEM2, active compounds read low 0.988 | locus YER167W, strain BCK2, active compounds read low 0.998 | locus YFR010W, strain ubp6, active compounds read low 0.96 | locus YGL078C, strain dbp3, active compounds read low 0.985 | locus YGL086W, strain mad1, active compounds read low 0.955 | locus YGL167C, strain pmr1, active compounds read low 0.978 | locus YGL173C, strain kem1, active compounds read low 0.987 | locus YGL227W, strain vid30, active compounds read low 0.979 | locus YGL240W, strain doc1, active compounds read low 0.973 | locus YGL248W, strain PDE1, active compounds read low 1.03 | locus YGL253W, strain hxk2, active compounds read low 0.97 | locus YGR135W, strain pre9, active compounds read low 1.01 | locus YGR252W, strain gcn5, active compounds read low 1.01 | locus YHR013C, strain ard1, active compounds read low 0.977 | locus YHR027C, strain rpn1, active compounds read low 1 | locus YHR030C, strain SLT2, active compounds read low 0.996 and 0.965 | locus YHR079C, strain IRE1 (second series), active compounds read low 0.995 | locus YHR079C, strain IRE1, active compounds read low 0.979 | locus YHR094C, strain hxt1, active compounds read low 0.978 | locus YHR129C, strain ARP1, active compounds read low 1 | locus YHR142W, strain chs7, active compounds read low 0.976 | locus YHR200W, strain rpn10, active compounds read low 0.992 | locus YIL066C, strain RNR3, active compounds read low 1.02 | locus YIL073C, strain SPO22, active compounds read low 1.05 | locus YIL125W, strain kgd1, active compounds read low 1 | locus YIR030C, strain dcg1, active compounds read low 0.987 | locus YJL092W, strain hpr5, active compounds read low 0.952 | locus YJL095W, strain BCK1 (second series), active compounds read low 0.975 | locus YJL095W, strain BCK1, active compounds read low 1.04 and 0.988 | locus YJL115W, strain asf1, active compounds read low 0.967 | locus YJL129C, strain trk1, active compounds read low 0.956 | locus YJL134W, strain LCB3, active compounds read low 0.983 | locus YJL154C, strain vps35, active compounds read low 0.981 | locus YJL164C, strain tpk1, active compounds read low 0.99 | locus YJL166W, strain qcr8, active compounds read low 0.99 | locus YJL168C, strain set2, active compounds read low 0.989 | locus YJL187C, strain SWE1 (second series), active compounds read low 1.01 | locus YJR043C, strain POL32, active compounds read low 1.01
